The campaign covered roughly 120,000 compounds. About 55 (0.05%) were called active. The list comes from a sample in which actives are over-represented; it also holds similar structures and randomly drawn compounds. Values without a mark were called inactive. Rule as the data show it: active = inhibition above about 25% (passing the limit was not always enough); inactive = the rest.

This experiment deals with replicative DNA helicase (DnaC/DnaB), Staphylococcus aureus. In words: inhibitors of S. aureus replicative helicase, primary screen, biochemical, fluorescence unwinding readout (AID 485395).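 Also: 0% = mean of negative control wells and 100% = mean of positive control wells.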 Conditions: purified S. aureus helicase, fluorescence unwinding assay; stronger effect = higher value; concentration not given here.
In general, inhibition refers to the drop in the measured response relative to a control, in per cent. For `Cn1cc(SC(=N)N)c2ccccc21`, the inhibition is -12%. For the compound `CCOc1ccc2nc(NC(=O)c3ccccc3OC)sc2c1`, the inhibition is -8%. Under `CCC(=O)Nc1ccc(-c2cn3cccnc3n2)cc1` stands 5%; under `COc1ccc(/C=C2\Oc3ccccc3N(CC(=O)N3CCOCC3)C2=O)cc1`, 5%; under `COc1ccccc1C/C(N)=N/OC(=O)c1ccccc1`, 6%.

`CCOC(=O)c1c2c(n(-c3ccccc3)c1N)OC(=N)C(C#N)C2c1ccc(Br)cc1` (configuration not stated): the inhibition is -19%. As for `CCc1ccc(C(=O)C(C)Sc2nnc(-c3ccccc3)o2)cc1` (configuration not stated), the figure is -5%; as for `CCCSc1nnc(Nc2ccccc2OC)s1`, -21%; as for `CCc1n[nH]c(=S)n1/N=C1\C(=O)N(CC(C)C)c2ccccc21`, 1%. Under `N#Cc1ccc(NC(=O)/C=C/c2ccccc2)cc1` stands 4%. As for `CC1=NN(C(N)=S)C(=O)C1`, the figure is -7%; as for `Clc1cccc2c(N3CCN(Cc4ccccc4)CC3)cnnc12`, 17%; as for `Cc1ccc(-n2nc(C)c(C(=O)N(Cc3ccccc3)C(C)C)c2-n2cccc2)cc1`, 22%.

For the compound `[O-][n+]1ccccc1SC1=COCCC1`, the inhibition is 8%. Take `O=S1(=O)CCC(N=Cc2cn(-c3ccccc3)nc2-c2ccccc2)C1` (configuration not stated): the inhibition was 10%.

On to `O=C(N/N=C/c1c(-c2ccccc2)nc2sccn12)c1ccc2ccccc2n1`, for which the inhibition is 15%. On to `O=C(Cc1c(F)cccc1Cl)OCc1ncc(-c2ccccc2)o1`, for which the inhibition is -4%. On to `Cc1ccc(CN(C)C(=O)c2n[nH]c3ccccc23)o1`, for which the inhibition was -4%. In the case of `CC(C)c1ccc(N=Cc2cccs2)cc1`, the inhibition is 21%. As for `Cc1nc(-c2cccs2)sc1C(=O)Nc1ccccc1`, the figure is -5%. In the case of `O=C(OC1CSC1)c1cccs1`, the inhibition is -1%. As for `O=C(NC(c1ccccc1)c1ccccc1)C1COC2C=CC=CC2O1` (configuration not stated), the figure is 5%; as for `CCOC(=O)N1CCC(NC(=O)Cn2ncc3c(=O)oc4ccc(C)cc4c32)CC1`, 14%; as for `N#Cc1cccc(OCC(=O)NCC(F)(F)F)c1`, 12%. Take `CN(C)CCCNc1c(N)c(=O)oc2ccccc12`: the inhibition is 27%. Under `CCN(CC)c1nc(-c2ccccc2O)nc2ccccc12` stands -3%. Under `Cc1cc(C)c2nc3nc(C)cc(C)c3c(N)c2c1` stands 77% (active); under `O=C(O)c1cccc(S(=O)(=O)NCC(F)(F)F)c1`, 18%; under `NC(=O)C1CCN(C(=O)COc2ccc(Cl)cc2Cl)CC1`, 0%.

Regarding `CC(=O)Nc1ncc(Cc2ccc(C)cc2)s1`, the inhibition was 7%. As for `O=C1CCCc2c1cnn2-c1ccccc1`, the figure is -10%; as for `Cc1nc(Nc2nc3ccccc3o2)ncc1C(=O)Nc1ccccc1`, 24%.
